This is an account of results in publication PMC5540273 (PLoS ONE, 2017).

Molecules are shown by their SMILES.

Some test systems named below: CSK; CSNK1A1L; CSNK1A1; CSNK1D; CSNK1E; CSNK1G1; CSNK1G2; CSNK1G3; CSNK2A1; CSNK2A2; DAPK1; DAPK2; DAPK3; DDR1; DDR2.
Settings in all cases: concentration: 1 μM, replicates: in singlicate; n = 1
The next assay relates to T1, CTK.
T1 construct: gene MATK

In another assay the test system is T2, DCAMKL1.
T2 construct: gene DCLK1

The next assay concerns T3, DCAMKL2.
T3 construct: gene DCLK2

In another assay the test system is T4, DCAMKL3.
T4 construct: gene DCLK3

For another assay, the system named is T5, DLK.
T5 construct: gene MAP3K12
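Also: KINOMEscan kinase panel screen.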

For `CCc1ccc(-c2ccc3c(c2)-c2n[nH]cc2S(=O)(=O)N3C)cc1`, the “%Inh” value in the assay on CSK is listed as 0%; in the assay with CSNK1A1L, 0%; in the assay with CSNK1A1, 0%; in the assay on CSNK1D, 32%; in the assay with CSNK1E it was 0%; in the assay on CSNK1G1, 0%. In addition, the “%Inh” value with CSNK1G2 was 0%; with CSNK1G3, 0%; with CSNK2A1 it was 0%; in the assay on CSNK2A2, 0%; in the assay with CTK it was 0%; with DAPK1 it was 24%. For the same compound, the “%Inh” value with DAPK2 is listed as 7%; with DAPK3 it was 0%; in the assay on DCAMKL1, 34%; in the assay with DCAMKL2, 0%; in the assay on DCAMKL3 it was 13%; with DDR1 it was 0%. Besides, the “%Inh” value is recorded as 9% in the assay on DDR2 and 0% in the assay on DLK.
On to `Fc1ccc(-c2nn3cccc(F)c3c2-c2ccncc2)cc1` [GW475620], for which the “%Inh” value in the assay on CSK amounted to 0%; in the assay on CSNK1A1L, 30%; in the assay with CSNK1A1, 69%; in the assay with CSNK1D, 94%; with CSNK1E, 96.2%; in the assay on CSNK1G1, 16%. For the same compound, the “%Inh” value in the assay on CSNK1G2 is given as 2%; in the assay with CSNK1G3, 24%; with CSNK2A1 it was 11%; in the assay with CSNK2A2, 9%; in the assay with CTK, 0%; with DAPK1, 0%. For the same compound, the “%Inh” value in the assay on DAPK2 is 0%; in the assay with DAPK3, 5%; in the assay with DCAMKL1, 0%; with DCAMKL2, 0%; in the assay with DCAMKL3, 10%; in the assay with DDR1, 47%. The “%Inh” value in the assay with DDR2 is 39%; with DLK, 15%.
As to `Cn1cnc2c(N)ncnc21` [SKF-97623], the “%Inh” value in the assay on CSK came out at 0%; with CSNK1A1L it was 22%; in the assay with CSNK1A1, 1%; with CSNK1D, 0%; in the assay on CSNK1E, 8%; with CSNK1G1, 0%. In addition, the “%Inh” value in the assay on CSNK1G2 was determined as 70%; in the assay with CSNK1G3, 0%; in the assay with CSNK2A1 it was 0%; with CSNK2A2, 0%; with CTK it was 0%; with DAPK1, 100%. Besides, the “%Inh” value with DAPK2 is reported as 0%; in the assay on DAPK3, 0%; in the assay on DCAMKL1, 0%; with DCAMKL2, 0%; in the assay on DCAMKL3, 11%; in the assay on DDR1, 0%. Besides, the “%Inh” value was determined as 30% in the assay with DDR2 and 6% in the assay with DLK.
As to `Fc1ccc(-c2nc3n(c2-c2ccncc2)CCS3)cc1` [GI98581], the “%Inh” value in the assay with CSK worked out at 0%; in the assay with CSNK1A1L it was 30%; in the assay with CSNK1A1 it was 84%; with CSNK1D it was 95.3%; with CSNK1E, 98.2%; with CSNK1G1, 14%. Besides, the “%Inh” value is on record as 17% in the assay with CSNK1G2; 32% in the assay on CSNK1G3; 10% in the assay on CSNK2A1; 6% with CSNK2A2; 0% with CTK; 0% in the assay on DAPK1. In addition, the “%Inh” value in the assay on DAPK2 is given as 0%; in the assay on DAPK3 it was 0%; with DCAMKL1 it was 0%; with DCAMKL2, 21%; in the assay with DCAMKL3, 30%; with DDR1, 54%. Also, the “%Inh” value with DDR2 worked out at 54%; in the assay on DLK it was 26%.
In the case of `Cc1ccccc1Cn1ccn2c(=O)cc(N3CCOCC3)nc12` [GSK2269905], the “%Inh” value in the assay on CSK is 0%; in the assay with CSNK1A1L, 0%; with CSNK1A1 it was 0%; in the assay with CSNK1D, 4%; in the assay with CSNK1E, 28%; in the assay with CSNK1G1, 0%. In addition, the “%Inh” value is recorded as 0% in the assay with CSNK1G2; 22% with CSNK1G3; 0% in the assay on CSNK2A1; 0% in the assay on CSNK2A2; 0% in the assay on CTK; 0% in the assay on DAPK1. Besides, the “%Inh” value worked out at 0% with DAPK2; 0% in the assay on DAPK3; 0% with DCAMKL1; 7% in the assay with DCAMKL2; 4% in the assay on DCAMKL3; 0% in the assay on DDR1. In addition, the “%Inh” value in the assay on DDR2 and in the assay with DLK was 0% each time.
`O=C(Nc1n[nH]c2cc(-c3ccsc3)ccc12)C1CC1` [SB-732932]: the “%Inh” value in the assay on CSK amounted to 0%; in the assay on CSNK1A1L, 17%; in the assay on CSNK1A1, 0%; in the assay with CSNK1D, 0%; with CSNK1E, 0%; in the assay on CSNK1G1, 24%. For the same compound, the “%Inh” value in the assay on CSNK1G2 worked out at 0%; in the assay with CSNK1G3, 0%; in the assay with CSNK2A1 it was 29%; in the assay with CSNK2A2 it was 52%; in the assay with CTK, 32%; with DAPK1, 4%. The “%Inh” value stood at 41% in the assay with DAPK2; 40% in the assay on DAPK3; 0% in the assay with DCAMKL1; 0% with DCAMKL2; 74% in the assay on DCAMKL3; 0% with DDR1. Moreover, the “%Inh” value with DDR2 and with DLK was 0% in each case.
As to `CC[C@@H]1CO[C@H](C(=O)Nc2ccccc2)CN1c1cc(-c2ccc3c(N)n[nH]c3c2)nc(NC)n1` [GSK2376236], the “%Inh” value came out at 0% in the assay on CSK; 4% in the assay with CSNK1A1L; 0% in the assay on CSNK1A1; 39% in the assay with CSNK1D; 42% in the assay on CSNK1E; 7% with CSNK1G1. In addition, the “%Inh” value came out at 31% in the assay with CSNK1G2; 39% in the assay on CSNK1G3; 12% in the assay with CSNK2A1; 10% in the assay with CSNK2A2; 0% with CTK; 17% in the assay on DAPK1. The “%Inh” value in the assay on DAPK2 worked out at 37%; in the assay with DAPK3, 47%; in the assay with DCAMKL1, 2%; with DCAMKL2, 0%; in the assay on DCAMKL3, 90%; in the assay with DDR1, 0%. For the same compound, the results for the “%Inh” value with DDR2 and in the assay with DLK were 11% and 0%, respectively.
Turning to `COc1nccc(-c2c(-c3ccc(F)cc3)ncn2CCCN2CCOCC2)n1` [SB-282852], the “%Inh” value was determined as 0% in the assay on CSK; 45% in the assay with CSNK1A1L; 44% in the assay with CSNK1A1; 31% in the assay on CSNK1D; 29% in the assay with CSNK1E; 0% in the assay on CSNK1G1. In addition, the “%Inh” value came to 0% with CSNK1G2; 53% with CSNK1G3; 0% in the assay with CSNK2A1; 9% in the assay on CSNK2A2; 22% in the assay with CTK; 5% in the assay with DAPK1. For the same compound, the “%Inh” value in the assay with DAPK2 was 0%; with DAPK3, 22%; with DCAMKL1, 35%; with DCAMKL2, 0%; in the assay on DCAMKL3, 11%; in the assay on DDR1, 0%. The “%Inh” value in the assay on DDR2 is listed as 35%; with DLK, 18%.
Turning to `COc1ccc2cc(-c3nc(-c4ccccc4C(C)C)[nH]c3-c3ccncc3)ccc2c1` [SB-660566], the “%Inh” value with CSK was 0%; with CSNK1A1L, 20%; with CSNK1A1 it was 0%; in the assay with CSNK1D it was 22%; in the assay on CSNK1E it was 34%; in the assay on CSNK1G1, 10%. The “%Inh” value with CSNK1G2 was found to be 0%; in the assay with CSNK1G3 it was 0%; in the assay with CSNK2A1, 0%; in the assay on CSNK2A2, 2%; in the assay with CTK it was 0%; in the assay with DAPK1 it was 0%. In addition, the “%Inh” value came to 0% in the assay with DAPK2; 8% with DAPK3; 1% in the assay on DCAMKL1; 0% with DCAMKL2; 23% in the assay on DCAMKL3; 90.5% in the assay on DDR1. Also, the “%Inh” value in the assay on DDR2 is 6%; in the assay with DLK it was 18%.
On to `Nc1cccc(-c2ccc3c(N)n[nH]c3c2)n1` [GSK2192730], for which the “%Inh” value was determined as 15% in the assay on CSK; 0% with CSNK1A1L; 77% with CSNK1A1; 0% with CSNK1D; 39% in the assay on CSNK1E; 4% with CSNK1G1. In addition, the “%Inh” value in the assay on CSNK1G2 turned out to be 0%; in the assay with CSNK1G3, 19%; in the assay with CSNK2A1, 27%; in the assay on CSNK2A2 it was 42%; with CTK it was 0%; in the assay with DAPK1, 27%. For the same compound, the “%Inh” value in the assay on DAPK2 is on record as 2%; with DAPK3, 28%; in the assay on DCAMKL1, 0%; with DCAMKL2 it was 0%; with DCAMKL3 it was 0%; in the assay on DDR1, 0%. Besides, the “%Inh” value in the assay with DDR2 and in the assay on DLK was 0% each time.
